Compound activity (PubChem)
A selection: hits, their analogues and other compounds. The true share with any hit is near 0.95%.
LmPK inh: qHTS Assay for Inhibitors of Leishmania Mexicana Pyruvate Kinase (LmPK); Potency, µM (series often up to 57.5 µM), hits mostly inhibitors; purified LmPK, Kinase-Glo ATP luminescence, 1 h; actives 0.37% (n = 290,000)
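Pyruvate kinase activity monitored as ATP production (luciferase luminescence). Conditions: 0.1 nM enzyme, 0.5 mM PEP, 0.1 mM ADP, 1 h, RT; normalized against uninhibited and no-enzyme wells.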
RE007 growth inh: qHTS Assay for Inhibitors of the HIV-1 protein Vpr; Potency, µM (doses to about 92.2 µM), most hits filed as inhibitors; actives 0.21% (n = 360,000); S. pombe RE007 Vpr strain, BacTiter-Glo ATP luminescence, 24 h; active = well fitted falling curve with a large enough effect; inconclusive = small, poorly fitted or top-dose-only effect; inactive = no such curve, though single readings can be large or run the other way; note: nearly all actives have a fitted effect of over 50% in size
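Fission yeast strain RE007, carrying one chromosomally integrated HIV-1 vpr copy, was seeded at OD 0.01 in PMG+AL medium with 23 nL pinned compound. After 24 h at 30 °C and 99% humidity, viability was read by BacTiter-Glo luminescence.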
TbPYK inhibitor: qHTS of Trypanosoma Brucei Inhibitors; actives 0.12% (n = 410,000); TbPYK enzyme, Kinase-Glo Plus ATP luminescence, 45 min; Potency, µM (doses to about 76.8 µM), most hits filed as inhibitors; AID 624173, 2012; note: nearly all actives have a fitted effect of over 50% in size
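In this concentration-response screen, enzyme-free wells defined baseline while DMSO plates tracked drift. Each reaction combined TbPYK, substrate, compound and 130 uM ADP for 45 min at room temperature. Kinase-Glo Plus luminescence gave the signal.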
Giardia FBPA inh-1: qHTS Assay for Inhibitors of Fructose-1,6-bisphosphate Aldolase from Giardia Lamblia. actives 0.71% (n = 290,000). A8B2U2. AID 2451, 2010. Potency, µM (doses to about 59.6 µM), usual class: inhibitors. purified Giardia FBPA; note: nearly all actives have a fitted effect of over 55% in size
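Giardia FBPA (40 nM reagent) was preincubated 10 min at RT with compound (up to 57.5 uM final), then substrate plus GAPDH/TPI/NAD/arsenate coupling system with diaphorase/resazurin was added; resorufin fluorescence (525/598 nm) was read after 20 min.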
Giardia growth: qHTS Assay for Inhibitors of Fructose-1,6-bisphosphate Aldolase from Giardia Lamblia: Giardia lamblia growth inhibition; shares compounds with Giardia FBPA inh-1; Giardia lamblia trophozoite growth inhibition; Potency, µM (series often up to 57.5 µM), actives largely listed as inhibitors; actives 5% (n = 1,500);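 note: trophozoites exposed to compound for 48 h at 37 °C; nearly all actives have a fitted effect of over 70% in size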
Mammalian tox: qHTS Assay for Inhibitors of Fructose-1,6-bisphosphate Aldolase from Giardia Lamblia: Mammalian cellular toxicity; Potency, µM (highest dose often 57.5 µM), usual class: inhibitors; mammalian cell viability counter-screen, qHTS; AID 2786, 2010; shares compounds with Giardia FBPA inh-1; actives 4% (n = 1,500);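 note: Chinese hamster ovary cells used as mammalian cytotoxicity surrogate; viability measured as cellular ATP by luminescence; compound exposure lasted 48 h before reading; nearly all actives have a fitted effect of over 60% in size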
Giardia FBPA inh-2: qHTS Assay for Inhibitors of Fructose-1,6-bisphosphate Aldolase from Giardia Lamblia: Primary screen confirmation; actives 5% (n = 1,500); Potency, µM (top dose mostly 57.5 µM), hits mostly inhibitors; purified Giardia aldolase enzyme activity, qHTS; shares compounds with Giardia FBPA inh-1; AID 2787, 2010; note: nearly all actives have a fitted effect of over 45% in size
Rabbit aldolase: qHTS Assay for Inhibitors of Fructose-1,6-bisphosphate Aldolase from Giardia Lamblia: Rabbit FBPA Selectivity. shares compounds with Giardia FBPA inh-1. AID 2794, 2010. Rabbit muscle FBPA enzyme inhibition, selectivity counter-screen. Potency, µM (top dose mostly 57.5 µM), hits mostly inhibitors. actives 4% (n = 1,500); note: nearly all actives have a fitted effect of over 60% in size
Target sequence (P00883 whole entry, looked up): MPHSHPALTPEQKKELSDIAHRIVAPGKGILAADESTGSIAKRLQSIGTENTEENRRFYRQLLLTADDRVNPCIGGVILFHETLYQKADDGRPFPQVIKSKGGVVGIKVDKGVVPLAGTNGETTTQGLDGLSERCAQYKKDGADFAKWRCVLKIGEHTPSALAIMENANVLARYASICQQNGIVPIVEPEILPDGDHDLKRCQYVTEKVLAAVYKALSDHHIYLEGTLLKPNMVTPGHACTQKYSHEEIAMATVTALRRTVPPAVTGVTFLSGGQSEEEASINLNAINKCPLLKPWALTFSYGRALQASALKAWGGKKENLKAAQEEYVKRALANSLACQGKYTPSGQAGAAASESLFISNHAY
GAPDH counter: qHTS Assay for Inhibitors of Fructose-1,6-bisphosphate Aldolase from Giardia Lamblia: Coupling assay counterscreen confirmation | AID 2795, 2010 | shares compounds with Giardia FBPA inh-1 | actives 6% (n = 1,500) | Potency, µM (top dose mostly 57.5 µM), usual class: inhibitors | GAPDH coupling enzyme counterscreen, biochemical, qHTS; note: nearly all actives have a fitted effect of over 55% in size
A number is an active result; - = inactive; ? = inconclusive; . = no result shown; [ ] = remark or other dose. Unless noted, calls come from the whole dose curve; as a rule, active = well fitted curve in the direction sought with a large enough effect; inconclusive = small, poorly fitted or top-dose-only effect, or another doubt; inactive = no such curve, though single readings can be large; an effect the other way counts as inactive or inconclusive.

SMILES | LmPK inh | RE007 growth inh | TbPYK inhibitor | Giardia FBPA inh-1 | Giardia growth | Mammalian tox | Giardia FBPA inh-2 | Rabbit aldolase | GAPDH counter
CC1CCc2c(sc3nnn(Cc4ccc(F)cc4)c(=O)c23)C1 (stereo not given) | . | . | - | . | . | . | . | . | .
O=C(N/N=C/C=C/c1ccco1)c1cnccn1 | - | - | - | 20µM | -[10.4 µM] | - | ? | - | ?
N=C(N)c1ccc(OCCCOc2ccc(C(=N)N)cc2)cc1 | . | . | - | . | . | . | . | . | .
CC(C)NCC(O)c1ccc(O)c(O)c1 (stereo not given) | - | -[18.4 µM] | - | 11µM | - | - | ? | ? | -
C/C(=C(/CCOC(=O)c1ccccc1)SS/C(CCOC(=O)c1ccccc1)=C(\C)N(C=O)Cc1cnc(C)nc1N)N(C=O)Cc1cnc(C)nc1N | . | . | - | . | . | . | . | . | .
CC(=O)c1c(C)nc(-c2ccc(Cl)cc2)nc1N=CN(C)C | - | - | - | ? | . | . | . | . | .
CC1CCCCN1S(=O)(=O)c1ccc(C(=O)Nc2nnc(-c3ccncc3)o2)cc1 (stereo not given) | -[11.5 µM] | - | - | 5µM | ? | ? | - | - | -
N[C@@H](CSS(=O)(=O)O)C(=O)O | . | . | . | ? | - | - | 22.4µM | 14.1µM | 22.4µM
c1ccc(-c2n[nH]c(-c3ccccn3)n2)nc1 | 16µM | - | - | 3.2µM | - | - | - | - | -
COc1cccc(NC(=O)c2sc3nc(C)c(C(=O)Nc4ccc(C)cc4C)c(-c4ccc(C)o4)c3c2N)c1 | . | . | - | . | . | . | . | . | .
O=C(NC(=S)Nc1ccccc1Cl)c1cncc(C#Cc2ccccc2)c1 | - | ? | - | - | . | . | . | . | .
CSc1ccc(/C=N\Nc2nncn2N)cc1 | - | . | - | ? | - | - | 2.3µM | 6.5µM | 3.3µM
COc1ccc(OC)c(NC(=O)C(C)SCc2nc3sc(C)c(C)c3c(=O)[nH]2)c1 (stereo not given) | . | - | - | . | . | . | . | . | .
CCN(CC)c1ccc(S(=O)(=O)N2CCOCC2)cc1NC(=O)CN1CCN(Cc2ccccc2)CC1 | - | - | - | 20µM | - | - | - | - | -
O=C(Nc1nc(-c2ccccn2)cs1)c1ccco1 | - | ? | - | 16µM | ? | 40µM | - | - | -
Cc1cc(C)cc(N2C(=O)CC(N3CCOCC3)C2=O)c1 (stereo not given) | - | - | - | - | . | . | . | . | .
O=C(N/N=C\c1ccccn1)c1ccccc1O | - | - | - | 16µM | - | ? | - | - | -
CCSc1nnc2c(n1)OC(c1ccc(OC)cc1OC)N(C(C)=O)c1ccccc1-2 (stereo not given) | . | . | - | . | . | . | . | . | .
CN(C)CCn1c(NCc2ccc3c(c2)OCO3)nc2ccccc21 | - | - | - | 28µM | ? | - | - | - | -
CCC1=Nc2cc(C(=O)N3CCC(C)CC3)ccc2Sc2ccc(C)cc21 | . | . | - | . | . | . | . | . | .
S=c1[nH]c2ncccc2o1 | - | - | - | ? | . | . | . | . | .
O=C(Nc1ccc(F)cc1F)c1cc(=O)n(-c2ccccc2)c(=O)[nH]1 | - | - | - | 7.92µM | - | - | - | - | -
COc1ccc(NC(=O)C2CCCN(S(=O)(=O)c3ccc(F)cc3)C2)cc1 (stereo not given) | . | . | - | . | . | . | . | . | .
Cc1ccc(NC(=S)c2ccncc2)c(C)c1 | - | - | - | 16µM | - | - | - | - | -
N#Cc1ccc(NC(=O)Nc2ccccc2Br)c2n[nH]nc12 | . | . | - | . | . | . | . | . | .
